Records with an inconclusive call do not appear. Active and inactive are the calls of the source. Calls follow the shape of the dose curve; as a rule, active = well fitted inhibition curve with a large enough effect; inconclusive = small, poorly fitted or top-dose-only effect; inactive = no such curve, though single readings can be large or run the other way.
experiment: qHTS to identify inhibitors of the type 1 interferon - major histocompatibility complex class I in skeletal muscle: Secondary screen by immunofluorescence; details: C25cl48 myoblasts, IFN-b induced HLA-ABC immunofluorescence, 24 h; series mostly up to 49.8 µM; also: nearly all actives have a fitted effect of over 70% in size
Procedure, shortened: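 Immortalized human myoblasts C25cl48 were stimulated with 4.0 ng/ml IFN-beta and exposed to an 11-point 1:3 compound titration, top 50 uM, for 24 h at 37 C. They were then fixed and immunostained for HLA-ABC, and quantified by laser scanning cytometry.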
Potency is read from the fitted curve at half-maximal effect.

Row | SMILES | Potency
1 | COc1cc(C(=O)N2CCC(N3CCN(C)CC3)CC2)ccc1Nc1ncc2c(n1)N(C)c1ccccc1C(=O)N2C | 6470 nM (active)
2 | CO[C@H]1/C=C\C=C(\C)C(=O)NC2=CC(=O)C(NCCN(C)C)=C(C[C@@H](C)C[C@H](OC)[C@H](O)[C@@H](C)/C=C(/C)[C@@H]1OC(N)=O)C2=O | inactive
3 | CC(=O)c1cnc2ccc(-c3cc(Cl)c(O)c(Cl)c3)nc2c1NC1CCC(CN(C)C)CC1 (stereo unspecified) | 45.8 nM (active)
4 | CCCCC(=O)OCC(=O)[C@H]1[C@H](C)C[C@H]2[C@@H]3C[C@H](F)C4=CC(=O)C=C[C@]4(C)[C@@]3(F)[C@@H](O)C[C@@]21C | inactive
5 | C=C1C(=O)O[C@@H]2[C@H]3O[C@]3(C)CCC=C(C)CC[C@@H]12 | 2890 nM (active)
6 | COc1cc(F)ccc1-c1ncnc(Nc2cccc(CS(C)(=N)=O)c2)n1 (stereo unspecified) | 814 nM (active)
7 | O=C1Nc2nc(-c3c(O)cccc3OCC3CC3)cc([C@@H]3CCCNC3)c2CO1 | 4580 nM (active)
8 | CCc1cc(C(N)=O)ccc1-n1nc(C(C)C)c2c(-n3cnc(-c4cnn(C)c4)c3)ccnc21 | 258 nM (active)
9 | COC(=O)C[C@](O)(CCCC(C)(C)O)C(=O)O[C@@H]1C(OC)=C[C@]23CCCN2CCc2cc4c(cc2[C@H]13)OCO4 | 28.9 nM (active)
10 | CC(=O)c1ccc2c(c1)c1cc(C(C)=O)ccc1n2CCNC(C)C | 647 nM (active)
11 | CC[C@@]1(O)C(=O)OCc2c1cc1n(c2=O)Cc2cc3cc(O)ccc3nc2-1 | 1620 nM (active)
12 | CN(Cc1ccc(/C=C/C(=O)NO)cc1)CC12CC3CC(CC(C3)C1)C2 | 72.6 nM (active)
13 | CC(C)[C@H](C(=O)Nc1ccc(C(=O)NO)cc1)c1ccccc1 | 458 nM (active)
14 | O=C(CCCCCCC(=O)Nc1ccccc1)NO | 914 nM (active)
15 | CCc1c2c(nc3ccc(O)cc13)-c1cc3c(c(=O)n1C2)COC(=O)[C@]3(O)CC | 2570 nM (active)
16 | Nc1ccccc1NC(=O)c1ccc(CNc2nccc(-c3cccnc3)n2)cc1 | 3240 nM (active)
17 | CC[C@@]1(O)C(=O)OCc2c1cc1n(c2=O)Cc2c-1nc1ccccc1c2/C=N/OC(C)(C)C | 3240 nM (active)
18 | COc1cccc2c1C(=O)c1c(O)c3c(c(O)c1C2=O)C[C@@](O)(C(=O)CO)C[C@@H]3O[C@H]1C[C@H](N)[C@@H](O)[C@H](C)O1 | 914 nM (active)

Row | SMILES | Potency
19 | Cc1cc(Nc2nc(N[C@@H](C)c3ncc(F)cn3)ncc2Cl)n[nH]1 | 647 nM (active)
20 | COC(=O)N[C@@H](C)CNc1nccc(-c2cn(C(C)C)nc2-c2cc(Cl)cc(NS(C)(=O)=O)c2F)n1 | inactive
21 | CNC(=O)c1cc(Oc2ccc(NC(=O)Nc3cc(C(C)(C)C)nn3-c3ccc4ncccc4c3)c(F)c2)ccn1 | 1820 nM (active)
22 | O=C1NCCc2[nH]c(-c3ccncc3)cc21 | 2570 nM (active)
23 | CC(C)(C)c1cnc(CSc2cnc(NC(=O)C3CCNCC3)s2)o1 | 289 nM (active)
24 | CC(=O)[C@]1(O)Cc2c(O)c3c(c(O)c2[C@@H](O[C@H]2C[C@H](N)[C@H](O)[C@H](C)O2)C1)C(=O)c1ccccc1C3=O | 230 nM (active)
25 | CC(C)C[C@H](NC(=O)[C@H](Cc1ccccc1)NC(=O)c1cnccn1)B(O)O | 25.7 nM (active)
26 | Cc1ccc(C(N)=O)cc1Nc1nccc(-c2cn(C(C)C)c3cnccc23)n1 | 3330 nM (active)
27 | C=CC(=O)N1CC/C(=C\c2ccc(F)c([N+](=O)[O-])c2)C(=O)/C(=C/c2ccc(F)c([N+](=O)[O-])c2)C1 | 182 nM (active)
28 | CCN(CC)Cc1ccc2cc(COC(=O)Nc3ccc(C(=O)NO)cc3)ccc2c1 | 258 nM (active)
29 | CC(C)(C)c1nc2c3cc[nH]c(=O)c3c3cc(F)ccc3c2[nH]1 | 514 nM (active)
30 | CN(c1ncccc1CNc1nc(Nc2ccc3c(c2)CC(=O)N3)ncc1C(F)(F)F)S(C)(=O)=O | 5760 nM (active)
31 | Cc1c[nH]c2nc(Nc3ccc(N4CCN(C)CC4)c(F)c3)nc(-c3cccc(CC#N)c3)c12 | 1620 nM (active)
32 | C1=C/COCc2cc(ccc2OCCN2CCCC2)Nc2nccc(n2)-c2cccc(c2)COC/1 | 1290 nM (active)
33 | Cc1[nH]c2ccccc2c1CCNCc1ccc(/C=C/C(=O)NO)cc1 | 22.9 nM (active)
34 | CC(C)C[C@H](NC(=O)[C@H](CCc1ccccc1)NC(=O)CN1CCOCC1)C(=O)N[C@@H](Cc1ccccc1)C(=O)N[C@@H](CC(C)C)C(=O)[C@@]1(C)CO1 | 64.7 nM (active)
35 | Cc1ccc2nc(NCCN)c3ncc(C)n3c2c1 | 4080 nM (active)
36 | Cc1ncc(-c2ccnc(Nc3ccc(S(C)(=O)=O)cc3)n2)n1C(C)C | 914 nM (active)

Source: PubChem BioAssay AID1347414 (National Center for Advancing Translational Sciences (NCATS), 2020)
